Assay outcomes as filed in PubChem BioAssay.
Shown are actives, neighbours in structure and some others; about 1.2% of the full set was active somewhere.
NPR2 activator = human GC-B receptor activators, primary screen, HEK293 GC-B cells, cGMP TR-FRET, EC30 CNP; Atrial natriuretic peptide receptor 2 (Homo sapiens), P20594; 0% at EC30 CNP, 100% saturating CNP; activation, % at 10 µM; actives 0.11% (n = 370,000);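 active = activation at 10 µM reaching about 35% in either raw or pattern-adjusted values, limit read from the data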
Target sequence (P20594 whole entry, looked up): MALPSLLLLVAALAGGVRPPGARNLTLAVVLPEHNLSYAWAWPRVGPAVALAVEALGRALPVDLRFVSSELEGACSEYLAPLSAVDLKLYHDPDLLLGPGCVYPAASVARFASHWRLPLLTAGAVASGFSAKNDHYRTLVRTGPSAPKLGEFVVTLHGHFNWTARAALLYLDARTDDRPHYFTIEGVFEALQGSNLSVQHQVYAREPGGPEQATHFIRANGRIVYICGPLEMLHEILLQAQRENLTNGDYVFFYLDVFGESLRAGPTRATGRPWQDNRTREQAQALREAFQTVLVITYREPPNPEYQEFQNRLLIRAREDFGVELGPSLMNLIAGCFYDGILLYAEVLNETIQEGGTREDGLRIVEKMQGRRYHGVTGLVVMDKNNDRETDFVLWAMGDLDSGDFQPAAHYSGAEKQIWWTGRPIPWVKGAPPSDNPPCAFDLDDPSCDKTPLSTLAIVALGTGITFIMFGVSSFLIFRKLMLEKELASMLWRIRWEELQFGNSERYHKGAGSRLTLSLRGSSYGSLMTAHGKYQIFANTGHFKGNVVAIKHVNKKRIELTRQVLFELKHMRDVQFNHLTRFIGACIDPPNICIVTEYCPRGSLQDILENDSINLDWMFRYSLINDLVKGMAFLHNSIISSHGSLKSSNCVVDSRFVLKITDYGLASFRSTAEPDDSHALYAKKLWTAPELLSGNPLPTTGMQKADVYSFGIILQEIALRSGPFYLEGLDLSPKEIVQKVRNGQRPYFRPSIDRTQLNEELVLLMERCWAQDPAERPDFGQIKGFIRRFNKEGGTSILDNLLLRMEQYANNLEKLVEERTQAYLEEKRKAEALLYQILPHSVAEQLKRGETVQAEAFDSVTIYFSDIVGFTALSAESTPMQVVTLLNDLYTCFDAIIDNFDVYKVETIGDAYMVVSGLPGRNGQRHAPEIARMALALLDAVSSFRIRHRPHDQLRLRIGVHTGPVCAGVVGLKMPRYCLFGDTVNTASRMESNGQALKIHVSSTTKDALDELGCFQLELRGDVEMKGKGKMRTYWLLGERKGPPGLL
PLC-beta3 inh = human PLC-beta3 inhibitors, primary screen, biochemical, fluorescence | 1-phosphatidylinositol 4,5-bisphosphate phosphodiesterase beta-3 (Homo sapiens), Q01970 | Purified PLC-beta3, fluorogenic substrate | inhibition, % at 12.2 µM | actives 0.18% (n = 370,000) | AID 720704, 2013; in the data active = inhibition above about 11%;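 also: 0% = median of compound wells on plate and 100% = full blocker control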
PLC-gamma1 inh = PLC-gamma1 enzyme inhibitors, primary screen, biochemical, fluorescence, purified enzyme | fluorogenic substrate | inhibition, % at 12.2 µM | AID 720700, 2013 | 1-phosphatidylinositol 4,5-bisphosphate phosphodiesterase gamma-1 (Homo sapiens), P19174 | actives 0.84% (n = 370,000)
GC-A act = GC-A stimulated cGMP production enhancers – HEK293 GC-A cells, cGMP TR-FRET, EC30 ANP, primary screen. activation, % at 10 µM. 0% at EC30 ANP, 100% saturating ANP. actives 0.14% (n = 370,000); in the data active = activation above about 40%
PLCgamma1 ctr = PLC-gamma1 enzyme inhibitors, counter-screen for PLC-beta3 inhibitor project, biochemical, fluorescence; shares compounds with PLC-gamma1 inh; purified PLC-gamma1, fluorogenic substrate; inhibition, % at 12.3 µM; actives 3.1% (n = 3,300)
PLCbeta3 conf = PLC-beta3 inhibitor confirmation, biochemical, fluorescence, purified enzyme. actives 1% (n = 3,300). shares compounds with PLC-gamma1 inh. inhibition, % at 12.3 µM. fluorogenic substrate fluorescence. AID 743261, 2014; in the data active = inhibition above about 11%
* marks the source's active call; other numbers are inactive results; / = not tested or not shown; ! = not confirmed by another sample. Rule as the data show it, unless noted: active = inhibition above about 9.5%; inactive = the rest.

SMILES | NPR2 activator | PLC-beta3 inh | PLC-gamma1 inh | GC-A act | PLCgamma1 ctr | PLCbeta3 conf
COc1ccc(NC(=O)CN2CCC(C)CC2)c([N+](=O)[O-])c1 | 1 | 3 | -3 | -3 | / | /
COc1ccc(-c2nc3ccccc3n(CC(C)C)c2=O)cc1 | 6 | -7 | -8 | -3 | / | /
O=C(CCS(=O)(=O)c1ccccc1F)Nc1ccc(N2CCN(Cc3ccccc3)CC2)cc1 | 6 | 4 | 11* | 0 | 3 | 6
O=C(COC(=O)c1ccccc1[N+](=O)[O-])Nc1cc(S(=O)(=O)N2CCOCC2)ccc1N1CCCC1 | 0 | -6 | 12* | 6 | 2 | 3
Cc1cc[n+](-c2[nH]c(=O)sc2/C=N/N=C(\[O-])c2ccncc2)cc1 | 1 | 3 | 11* | -2 | 2 | 7
CCOc1ccccc1C(=O)NCC(=O)NCCc1ccc(S(N)(=O)=O)cc1 | -2 | 2 | 10.0* | 0 | -6 | -1
ClC(Br)=C(n1cnc2ccccc21)n1cnc2ccccc21 | -5 | 0 | 1 | -20 | / | /
O=c1c2ccccc2nnn1CSc1ccccc1F | 1 | 4 | 0 | 4 | / | /
Cc1ccc(S(=O)(=O)N(C)[C@H]2C[C@H]3c4[nH]c5ccccc5c4CCN3C[C@H]2[C@H](C)O)cc1 | -1 | -113 | -94 | -4 | / | /
CN(Cc1ccncn1)C(=O)CC1C(=O)NCCN1Cc1cccc(Oc2ccccc2)c1 (stereo not drawn) | 10 | -11 | -11 | 1 | / | /
Cc1ccc(/C=N\NC(=O)Cn2c(C)nc3ccccc32)o1 | 0 | 4 | 9.8* | 4 | -5 | 0
COc1ccccc1COCC(O)CN1CCN(S(=O)(=O)c2cccc(F)c2)CC1 (stereo not drawn) | 2 | 0 | 15* | -4 | -2 | 2
CCCCCCCCN1C(=O)[C@H](CC(=O)NCc2cccs2)C[C@@]2(C(=O)OCC)CCCC=C12 | -3 | -2 | -1 | -8 | / | /
O=C(O)/C=C/C(=O)NCCc1ccccc1 | 1 | 4 | 10* | -3 | -2 | 2
Cc1c(N(C)C(=O)c2ccccc2F)c(=O)n(-c2ccccc2)n1C | -1 | 1 | 2 | -3 | / | /
CCOc1ccc(Nc2ccc(S(=O)(=O)N3CCOCC3)cc2[N+](=O)[O-])cc1 | 2 | 2 | -3 | -5 | / | /
CC(C(=O)Nc1ccon1)N1C(=O)c2ccccc2S1(=O)=O (stereo not drawn) | 1 | 4 | -2 | 2 | / | /
COc1ccc(OCc2nn3c(-c4ccco4)nnc3s2)cc1 | -5 | -1 | 1 | -1 | / | /
C=CCn1c(-c2csc(-c3ccccc3)n2)n[nH]c1=S | -14 | -1 | 8 | 3 | / | /
c1ccc2c(C3OCC4(CCCC4)CO3)cccc2c1 | -3 | 2 | 9.6* | -5 | -1 | -2
Cc1ccc(Sc2cc(C(F)(F)F)nc(N(C)C)n2)cc1 | -6 | 4 | 3 | -7 | / | /
COc1ccccc1COC(=O)c1cccc(S(=O)(=O)N2CCCC2)c1 | 6 | 11* | 10* | -1 | 11* | 14*
O=C(Nc1cccc(Cl)c1)c1csc(COCCO)n1 | 0 | 3 | 10.0* | 0 | -6 | -104
CC(C)(CNC(=O)Cc1ccc(NS(=O)(=O)c2cccc(C(F)(F)F)c2)cc1)N1CCOCC1 | 0 | -9 | 0 | 3 | / | /
CC1(C)CC(=O)C(C2=NC3(CCCCCC3)Cc3ccccc32)=C(O)C1 | 5 | 2 | 10* | 3 | 3 | 4
SMILES | NPR2 activator | PLC-beta3 inh | PLC-gamma1 inh | GC-A act | PLCgamma1 ctr | PLCbeta3 conf
COc1ccc(N(CC(=O)Nc2ccc(C)cc2C)S(=O)(=O)c2c(C)n[nH]c2C)cc1 | 2 | -3 | 4 | 1 | / | /
CCOCCCNC(=O)c1cccc(NC(=O)C2=C(C)OCCS2)c1 | 1 | 5 | 1 | 0 | / | /
CCOc1ncnc2c1sc1nc3c(cc12)COC(C)(C)C3 | 0 | 2 | 10* | 4 | -4 | -1
Cc1ccc(-n2ncc(C(=O)Nc3ccc(Cl)cc3)c2C2CCNCC2)cc1C | -1 | 4 | 9.6* | -6 | -4 | -1
O=C(NC1CCCCC1)c1cc(-n2cnnc2)ccc1Cl | 0 | -3 | 9.8* | -2 | 2 | 4
O=C1c2ccccc2C(=O)N1Cc1cccnc1 | 0 | 5 | 12* | -6 | -5 | 0
C=CCn1c(-c2csc(-c3ccc(Cl)cc3)n2)n[nH]c1=S | -6 | 8 | 9.8* | -4 | -11 | -10
CC(C)NC(=O)CC1C(=O)N(Cc2ccccc2)C(C)c2nc3ccccc3n21 (stereo not drawn) | 0 | 4 | 13* | 1 | -2 | -1
COC(=O)Cn1nc(-c2cccc(OC)c2)c2ccccc21 | -4 | -1 | 4 | 1 | / | /
Cc1ccc(C(C(=O)NC2CCCCC2)N(Cc2ccco2)C(=O)C2COc3ccccc3O2)o1 (stereo not drawn) | -2 | -4 | 9.6* | -2 | 9 | 1
Cc1nc([N+](=O)[O-])c(Sc2nc3ccc([N+](=O)[O-])cc3[nH]2)n1Cc1ccccc1 | -6 | 6 | 12* | -5 | 3 | -1
O=C(CCn1c(=S)oc2ccccc21)NC1CCCCCCC1 | -7 | -1 | 10.0* | -7 | -4 | 0
CNC(=O)c1cc(C(=O)c2ccc(F)cc2Cl)c[nH]1 | 1 | 0 | 5 | -5 | / | /
O=C1NC(=O)C(=Cc2ccccc2)N1 | 0 | 11* | 8 | 1 | 0 | 4
COc1cccc(C(=O)C2CCCN(Cc3cccc(-n4cccn4)c3)C2)c1 (stereo not drawn) | -5 | -7 | -1 | -9 | / | /
C[C@H](CO)N1C[C@H](C)[C@@H](CN(C)C(=O)Nc2cccc(Oc3ccccn3)c2)OCc2cnnn2CCCC1=O | 1 | 0 | 0 | 2 | / | /
COc1cccc(NC(=O)CN2CCN(c3ccc(F)cc3)CC2)c1 | 3 | -1 | -1 | 3 | / | /
Cc1nc([N+](=O)[O-])c(Br)n1CC(=O)c1cccc([N+](=O)[O-])c1 | 0 | 6 | 9.9* | 0 | 9 | -3
C[C@@H]1CN([C@H](C)CO)C(=O)CCCn2cc(nn2)CO[C@H]1CN(C)C(=O)Nc1cccc2ccccc12 | -1 | -30 | -24 | -2 | / | /
CCC[C@@H](CNC)NC[C@H](Cc1ccccc1)NCCCCc1ccccc1 | -21 | 0 | 4 | -9 | / | /
Cc1cccc(C(=O)NCCCNC(=O)c2ccco2)c1 | -4 | -6 | 8 | 1 | / | /
CC1Cc2cc(S(=O)(=O)N3CCC(C(=O)Nc4ccccn4)CC3)ccc2N1C(=O)C1CCC1 (stereo not drawn) | -3 | -7 | 3 | 1 | / | /
